Screening results as filed in PubChem BioAssay.
HP1b chromo inh: HTS for Inhibitors of HP1-beta Chromodomain Interactions with Methylated Histone Tails. Potency, µM (highest dose often 114 µM), inactives show top-dose activity change, negative = inhibition, usual class: inhibitors. AID 540317, 2011. Chromobox protein homolog 1 (Homo sapiens), P83916. AlphaScreen HP1-beta / biotin-H3K9me3 peptide binding. 0.56% of 390,000 active; also: nearly all actives have a fitted effect of over 70% in size
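HP1-beta protein (50 nM final) preincubated 30 min at room temperature with biotinylated H3(1-18)K9me3 peptide (50 nM) in PBS pH 7.4, 0.01% Tween-20, then compound added for 30 min. AlphaScreen streptavidin donor/nickel chelate acceptor beads (10 ug/mL final), 30 min dark, luminescence read.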
BAZ2B block: qHTS Assay for Inhibitors of BAZ2B. Bromodomain adjacent to zinc finger domain protein 2B (Homo sapiens), Q9UIF8. AlphaScreen BAZ2B-H3K14Ac peptide displacement. Potency, µM (doses to about 114 µM), inactives show at the highest dose activity change, negative = inhibition, actives largely listed as inhibitors. 4.4% of 360,000 active. AID 504333, 2011; also: % is scaled to controls: 0 for no effect and ±100 for the full control effect; nearly all actives have a fitted effect of over 60% in size
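AlphaScreen luminescence quantifies BAZ2B engagement of H3K14Ac peptide; the protein and biotinylated peptide are both at 50 nM final, buffer PBS pH 7.4 with 0.01% Tween-20, all steps at room temperature.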
JMJD2A Tudor: qHTS Assay for Inhibitors of JMJD2A-Tudor Domain; AlphaScreen JMJD2A-Tudor / H3K4me3 peptide binding; 4.4% of 390,000 active; Lysine-specific demethylase 4A (Homo sapiens), O75164; Potency, µM (titrated, usually from 114 µM), for inactives: top-dose activity change, negative = inhibition, actives largely listed as inhibitors; AID 504339, 2011; also: % is scaled to controls: 0 for no effect and ±100 for the full control effect; nearly all actives have a fitted effect of over 50% in size
Sfp inh: qHTS Assay for Inhibitors of Bacillus subtilis Sfp phosphopantetheinyl transferase (PPTase); 4'-phosphopantetheinyl transferase ffp (Bacillus subtilis), Q9F4F7; Biochemical Sfp PPTase activity, qHTS; Potency, µM, for the others: largest response in the series, negative = inhibition, most hits filed as inhibitors; 3.5% of 310,000 active;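 also: the enzyme is Sfp with the accession as filed and its product quenches rhodamine fluorescence; 0% = enzyme reaction without inhibitor and -100% = no enzyme wells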
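Fluorescence-quenching assay: 15 nM Sfp-PPTase preincubated 15 min at room temperature with compound, then 5 uM rhodamine-CoA and 12.5 uM BHQ-2-labelled YbbR peptide added. Fluorescence (ex 525/em 598 nm) read at start and after 30 min; difference gives rate.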
G9a block: qHTS Assay for Inhibitors of Histone Lysine Methyltransferase G9a. Potency, µM (titrated, usually from 102 µM), without a hit: top-dose activity, negative = inhibition, hits mostly inhibitors. 8.8% of 350,000 active. G9a H3K9 monomethylation, AlphaScreen, 2 h. AID 504332, 2011; also: % is scaled to controls: 0 for no effect and ±100 for the full control effect; nearly all actives have a fitted effect of over 75% in size
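Quantitative HTS format: methyltransferase activity on a biotin-tagged H3K9 peptide is measured by AlphaScreen, using a rabbit anti-monomethyl-H3K9 antibody with streptavidin donor and anti-IgG acceptor beads. Final levels are 20 nM enzyme, 500 nM peptide, 20 uM SAM; 2 h RT.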
L3MBTL1 block: qHTS Assay for the Inhibitors of L3MBTL1 | Lethal(3)malignant brain tumor-like protein 1 (Homo sapiens), Q9Y468 | AlphaScreen L3MBTL1–H3K9me1 peptide binding | Potency, µM (doses to about 57.1 µM), inactives show at the top dose activity, negative = inhibition, usual class: inhibitors | 0.66% of 230,000 active; also: % is scaled to controls: 0 for no effect and ±100 for the full control effect; nearly all actives have a fitted effect of over 60% in size
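L3MBTL1 (50 nM) pre-complexed 30 min with biotinylated H3(1-15)K9me1 peptide (75 nM), then compounds added for 30 min at room temperature; AlphaScreen streptavidin donor/nickel chelate acceptor beads (10 ug/mL final) read after 30 min dark incubation.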
An asterisk follows results filed as active; ? = inconclusive; nt = no result given; ! = not active in a repeat; [ ] = remark or other dose. Sampled rows, rich in hits. Any-hit rate of the full collection: about 12%. Calls follow the shape of the dose curve; as a rule, active = well fitted curve in the direction sought with a large enough effect; inconclusive = small, poorly fitted or top-dose-only effect, or another doubt; inactive = no such curve, though single readings can be large; an effect the other way counts as inactive or inconclusive. Potency is read from the fitted curve at half-maximal effect.

SMILES	HP1b chromo inh	BAZ2B block	JMJD2A Tudor	Sfp inh	G9a block	L3MBTL1 block
Cc1cc(SCC(=O)N/N=C/c2ccco2)nc2ccccc12	14%	?	-27%	5%	nt	-8%
COc1cc(Br)cc(CN2CCN(C)CC2)c1O	20%	?	-16%	2%	?	nt
O=C(CN1CCCCC1)c1ccccc1F	53%	-12%	-6%	16%	25µM*	-5%
CCCN1CCC[C@@H]2Cc3cn[nH]c3C[C@H]21	nt	nt	nt	?	-3%[59 µM]	nt
CN(C)C1C(=O)C(C(N)=O)=C(O)[C@@]2(O)C(=O)C3=C(O)c4c(O)cccc4[C@@](C)(O)C3[C@H](O)C12 (stereo partly drawn)	nt	nt	nt	56µM*	nt	nt
O=C(O)CC1OCC=C2CN3CCC45C6=CC(=O)C(=O)C([N+](=O)[O-])=C6NC4C1C2CC35 (stereo not drawn)	55%	?	2.5µM*!	14µM*	nt	25µM*
O=C1C2CCCN2C(c2cccnc2)N1c1nccs1 (stereo not drawn)	18%	-35%	?	-7%	13µM*	4%
CC(C)(COC(=O)C(c1ccccc1)c1ccccc1)CN1CCOCC1	82%	nt	106%	nt	nt	nt
Cc1ccc(-n2nc(C)c3c2OC(N)=C(C#N)C3c2cccs2)cc1 (stereo not drawn)	37%	35µM*	-1%	6%	35µM*	-22%
N[C@@H](Cc1ccc(N(CCCl)CCCl)cc1)C(=O)O	25%	-27%	-27%	?	7.9µM*	-6%
C[C@@H]1O[C@@H](O[C@H]2CC[C@]3(C=O)C4CC[C@]5(C)[C@@H](C6=CC(=O)OC6)CC[C@]5(O)[C@@H]4CC[C@]3(O)C2)[C@H](O)[C@H](O)[C@H]1O (stereo partly drawn)	nt	nt	nt	4%	nt	nt
O=C1NC(=O)C(=Cc2ccc(SC3CCCCC3)o2)C(=O)N1	50µM*	45µM*	?	28µM*	11µM*	?
CNc1cc(Cl)c2nonc2c1[N+](=O)[O-]	-14%	-31%	-23%	-26%	25µM*	0%
N=C(N)c1ccc(CS(=O)(=O)F)cc1	nt	nt	nt	nt	-85%[59 µM]	nt
CC1CN=C(Nc2ccccc2)S1 (stereo not drawn)	25%	3%	0%	7%	-35%[59 µM]	-2%
Cc1cc(/C=C2\C(=O)NC(=O)N(c3ccc(F)cc3)C2=O)c(C)n1-c1ccc(C(=O)O)cc1	11%	?	-21%	-27%	nt	?
COc1ccc(CN2C(=O)NC(=O)/C(=C/c3ccc(OC)c(OC)c3OC)C2=O)cc1	16%	-16%	9%	40µM*	nt	39%
CCOc1ccc(CCNC(=O)c2cc3c(-c4cccc(OC)c4)nn(C)c3s2)cc1OCC	13%	nt	-24%	nt	?	nt
C[C@H](N)Cc1c[nH]c2ccc(OCc3cccs3)cc12	nt	nt	nt	-17%	nt	nt
Cc1ccc2c(c1)C1CN(C)CCC1N2C(=O)c1cccs1 (stereo not drawn)	1%	-20%	-14%	-3%	9%	nt
O=C1NC(=O)C2(Cc3ccccc3N3CCCC32)C(=O)N1c1ccccc1 (stereo not drawn)	50%	13%	-16%	?	28µM*	-6%
COc1ccc(N2CCN(CCCN)CC2)cc1	?	nt	10µM*	nt	nt	nt
Clc1ccc(C2CC3CCC2N3)cn1 (stereo not drawn)	nt	nt	nt	-11%	41%[59 µM]	nt
CCS(=O)(=O)C(C)(C)S(=O)(=O)CC	nt	nt	nt	14%	-38%[12.7 µM]	nt
